In ChEMBL document CHEMBL2218924, “A broad activity screen in support of a chemogenomic map for kinase signalling research and drug discovery” (Biochem J, 2013):

Biological target: T1, Serine/threonine-protein kinase Sgk3 (Homo sapiens) (UniProt Q96BR1)
T1 sequence (whole entry): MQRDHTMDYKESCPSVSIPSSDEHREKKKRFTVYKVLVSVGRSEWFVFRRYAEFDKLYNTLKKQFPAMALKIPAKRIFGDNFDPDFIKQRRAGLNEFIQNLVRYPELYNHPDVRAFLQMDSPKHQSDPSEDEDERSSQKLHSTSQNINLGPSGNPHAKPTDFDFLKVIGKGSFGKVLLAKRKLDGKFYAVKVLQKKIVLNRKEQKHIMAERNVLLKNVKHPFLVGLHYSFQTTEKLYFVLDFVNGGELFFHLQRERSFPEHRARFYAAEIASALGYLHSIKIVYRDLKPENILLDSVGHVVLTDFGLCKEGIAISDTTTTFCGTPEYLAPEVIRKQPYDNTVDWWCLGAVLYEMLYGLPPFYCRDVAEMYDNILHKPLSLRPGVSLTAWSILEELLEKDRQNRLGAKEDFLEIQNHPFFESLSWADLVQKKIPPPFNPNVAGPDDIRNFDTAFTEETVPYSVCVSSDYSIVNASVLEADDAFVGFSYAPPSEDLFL
Settings: at 1 µM

Compound	residual activity [%]
Oc1n[nH]c2nnc(-c3c(-c4ccccc4)nn4ccccc34)cc12	92
CCCC(=O)Oc1ccc2[nH]c(C(=O)c3cc4ccccc4[nH]3)cc2c1	94
O=C1Cc2c([nH]c3ccc(Br)cc23)-c2ccccc2N1	91
Oc1ccc(-c2nc(-c3ccc(F)cc3)c(-c3ccncc3)[nH]2)cc1	109
Nc1ncnc2c1cnn2-c1ccccc1	94
CCc1nc(-c2ccc(OC)cc2)[nH]c1-c1ccncc1	115
COc1cc(OC)c(/C=C2\C(=O)Nc3ccccc32)c(OC)c1	92
Nc1ncnc2c1c(-c1ccc(Oc3ccccc3)cc1)cn2C1CCCC1	104
O=C1Nc2ccc(Cl)cc2/C1=C/c1cc(Cl)c(O)c(Cl)c1	95
Ic1cccc(CSc2nnc(-c3ccncc3)o2)c1	91
CNc1cc2c(Nc3cccc(Br)c3)ncnc2cn1	103
c1ccc2c(-c3ccncc3)c[nH]c2c1	101
COc1ccc(OC)c2c(=S)c3ccccc3[nH]c12	112

Biological target: T1, Serine/threonine-protein kinase Sgk3 (Homo sapiens)
Settings: at 10 µM

Compound	residual activity [%]
N/C(=N\[N+](=O)[O-])N/N=C\c1ccc(-c2cccc([N+](=O)[O-])c2)o1	81
CC(C)[C@H](CO)Nc1nc(Nc2cccc(Cl)c2)c2ncn(C(C)C)c2n1	97
CCc1nc(-c2ccc(OC)cc2)[nH]c1-c1ccncc1	79
COc1cc(OC)c(/C=C2\C(=O)Nc3ccccc32)c(OC)c1	84

Biological target: Serine/threonine-protein kinase SIK1 (Homo sapiens) (UniProt P57059)
Sequence (P57059 whole entry): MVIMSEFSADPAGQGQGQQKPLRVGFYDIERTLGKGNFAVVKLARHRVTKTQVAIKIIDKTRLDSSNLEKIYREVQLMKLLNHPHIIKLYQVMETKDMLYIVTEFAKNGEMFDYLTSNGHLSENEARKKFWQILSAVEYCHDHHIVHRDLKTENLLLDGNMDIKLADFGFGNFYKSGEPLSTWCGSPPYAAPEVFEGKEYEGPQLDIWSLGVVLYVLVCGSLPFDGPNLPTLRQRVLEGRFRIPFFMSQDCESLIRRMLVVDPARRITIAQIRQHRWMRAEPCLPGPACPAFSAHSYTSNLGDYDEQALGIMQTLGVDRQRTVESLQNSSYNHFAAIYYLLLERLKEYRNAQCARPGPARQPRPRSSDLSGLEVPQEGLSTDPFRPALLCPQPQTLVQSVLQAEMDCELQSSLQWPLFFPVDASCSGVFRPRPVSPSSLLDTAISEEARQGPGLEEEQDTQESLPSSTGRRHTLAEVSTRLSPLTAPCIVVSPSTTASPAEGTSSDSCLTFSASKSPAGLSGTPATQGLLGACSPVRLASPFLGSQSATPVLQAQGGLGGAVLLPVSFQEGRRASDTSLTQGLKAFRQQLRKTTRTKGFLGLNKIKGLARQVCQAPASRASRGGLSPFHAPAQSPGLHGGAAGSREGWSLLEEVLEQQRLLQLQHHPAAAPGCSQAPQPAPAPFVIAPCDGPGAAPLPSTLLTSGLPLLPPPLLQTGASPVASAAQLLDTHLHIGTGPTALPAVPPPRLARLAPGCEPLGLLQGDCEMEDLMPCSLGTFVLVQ
Settings: at 1 µM

Compound	residual activity [%]
CC(C)[C@H](CO)Nc1nc(Nc2cccc(Cl)c2)c2ncn(C(C)C)c2n1	85
CCc1nc(-c2ccc(OC)cc2)[nH]c1-c1ccncc1	139
COc1cc(OC)c(/C=C2\C(=O)Nc3ccccc32)c(OC)c1	106

Biological target: SRSF protein kinase 2 (Homo sapiens) (UniProt P78362)
Sequence (P78362 whole entry, looked up): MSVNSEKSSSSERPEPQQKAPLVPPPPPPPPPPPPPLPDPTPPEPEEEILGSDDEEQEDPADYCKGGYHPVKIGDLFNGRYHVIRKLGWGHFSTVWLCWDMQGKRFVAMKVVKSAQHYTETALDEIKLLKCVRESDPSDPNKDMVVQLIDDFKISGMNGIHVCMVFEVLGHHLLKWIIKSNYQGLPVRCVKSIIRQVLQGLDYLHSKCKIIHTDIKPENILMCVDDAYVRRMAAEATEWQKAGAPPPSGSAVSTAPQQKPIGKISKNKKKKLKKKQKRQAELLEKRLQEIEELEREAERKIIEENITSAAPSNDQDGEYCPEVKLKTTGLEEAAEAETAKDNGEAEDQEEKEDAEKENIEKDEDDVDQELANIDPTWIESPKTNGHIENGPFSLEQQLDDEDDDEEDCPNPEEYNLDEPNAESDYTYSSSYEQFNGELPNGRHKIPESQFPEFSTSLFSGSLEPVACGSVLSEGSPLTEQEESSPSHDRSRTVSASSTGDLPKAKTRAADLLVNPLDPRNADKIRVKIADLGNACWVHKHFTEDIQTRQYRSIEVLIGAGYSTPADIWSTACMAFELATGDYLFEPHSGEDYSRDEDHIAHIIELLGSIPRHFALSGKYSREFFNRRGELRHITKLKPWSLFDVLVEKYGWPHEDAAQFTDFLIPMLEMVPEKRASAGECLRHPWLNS
Settings: at 1 µM

Compound	residual activity [%]
N/C(=N\[N+](=O)[O-])N/N=C\c1ccc(-c2cccc([N+](=O)[O-])c2)o1	99
CC(C)[C@H](CO)Nc1nc(Nc2cccc(Cl)c2)c2ncn(C(C)C)c2n1	32
CCc1nc(-c2ccc(OC)cc2)[nH]c1-c1ccncc1	102
COc1cc(OC)c(/C=C2\C(=O)Nc3ccccc32)c(OC)c1	104

Biological target: SRSF protein kinase 2 (Homo sapiens) (UniProt P78362)
Settings: at 10 µM

Compound	residual activity [%]
N/C(=N\[N+](=O)[O-])N/N=C\c1ccc(-c2cccc([N+](=O)[O-])c2)o1	88
CC(C)[C@H](CO)Nc1nc(Nc2cccc(Cl)c2)c2ncn(C(C)C)c2n1	2
CCc1nc(-c2ccc(OC)cc2)[nH]c1-c1ccncc1	74
COc1cc(OC)c(/C=C2\C(=O)Nc3ccccc32)c(OC)c1	86
O=C1c2ccccc2-c2nc3nnnn3nc21	101
